In PubChem BioAssay one finds composite z-score and z-score data, which are given here for six molecules.

Assay [1] in a line: small molecules captured by biotinylated probe aFSTL3 – biochemical, small-molecule microarray, fluorescence 635/667, stem cell growth factor project, primary screen (AID 1064).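 Also: measures binding of the biotinylated anti-FSTL3 antibody to printed compounds.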 The note with it: higher = more signal.
The nature of assay [2]: binders from COS7 lysate, DM2A8 probe, primary screen, torsin A project, cell lysate, small-molecule microarray, fluorescence 635/667 (AID 1065). The note with it: higher = more signal, COS7 lysate expressing mutant human TOR1A.
Assay [3] is described as follows: small molecules captured by biotinylated probe aFGF2 – biochemical, small-molecule microarray, fluorescence 635/667, stem cell growth factor project, primary screen (AID 1067).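 Also: measures binding of biotinylated aFGF2 protein to printed compounds on slides; z-score merges feature fluorescence and signal-to-noise across triplicate slides.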 The note with it: higher = more signal.
The nature of assay [4]: small molecules captured by biotinylated probe aFGF10 – biochemical, small-molecule microarray, fluorescence 635/667, stem cell growth factor project, primary screen (AID 1071).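 Also: score merges 667 nm spot intensity and signal to noise from triplicate slides.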 The note with it: higher = more signal.
The target of assay [5] is Neurogenic locus notch homolog protein 2 (Homo sapiens) (UniProt Q04721). The assay is described as follows: small molecules binding Notch2 protein – biochemical, small-molecule microarray, 635 nm fluorescence, stem cell growth factors, primary screen (AID 1073). The note with it: higher = more signal.
Neurogenic locus notch homolog protein 2 (Homo sapiens), sequence (Q04721 whole entry, looked up, canonical isoform): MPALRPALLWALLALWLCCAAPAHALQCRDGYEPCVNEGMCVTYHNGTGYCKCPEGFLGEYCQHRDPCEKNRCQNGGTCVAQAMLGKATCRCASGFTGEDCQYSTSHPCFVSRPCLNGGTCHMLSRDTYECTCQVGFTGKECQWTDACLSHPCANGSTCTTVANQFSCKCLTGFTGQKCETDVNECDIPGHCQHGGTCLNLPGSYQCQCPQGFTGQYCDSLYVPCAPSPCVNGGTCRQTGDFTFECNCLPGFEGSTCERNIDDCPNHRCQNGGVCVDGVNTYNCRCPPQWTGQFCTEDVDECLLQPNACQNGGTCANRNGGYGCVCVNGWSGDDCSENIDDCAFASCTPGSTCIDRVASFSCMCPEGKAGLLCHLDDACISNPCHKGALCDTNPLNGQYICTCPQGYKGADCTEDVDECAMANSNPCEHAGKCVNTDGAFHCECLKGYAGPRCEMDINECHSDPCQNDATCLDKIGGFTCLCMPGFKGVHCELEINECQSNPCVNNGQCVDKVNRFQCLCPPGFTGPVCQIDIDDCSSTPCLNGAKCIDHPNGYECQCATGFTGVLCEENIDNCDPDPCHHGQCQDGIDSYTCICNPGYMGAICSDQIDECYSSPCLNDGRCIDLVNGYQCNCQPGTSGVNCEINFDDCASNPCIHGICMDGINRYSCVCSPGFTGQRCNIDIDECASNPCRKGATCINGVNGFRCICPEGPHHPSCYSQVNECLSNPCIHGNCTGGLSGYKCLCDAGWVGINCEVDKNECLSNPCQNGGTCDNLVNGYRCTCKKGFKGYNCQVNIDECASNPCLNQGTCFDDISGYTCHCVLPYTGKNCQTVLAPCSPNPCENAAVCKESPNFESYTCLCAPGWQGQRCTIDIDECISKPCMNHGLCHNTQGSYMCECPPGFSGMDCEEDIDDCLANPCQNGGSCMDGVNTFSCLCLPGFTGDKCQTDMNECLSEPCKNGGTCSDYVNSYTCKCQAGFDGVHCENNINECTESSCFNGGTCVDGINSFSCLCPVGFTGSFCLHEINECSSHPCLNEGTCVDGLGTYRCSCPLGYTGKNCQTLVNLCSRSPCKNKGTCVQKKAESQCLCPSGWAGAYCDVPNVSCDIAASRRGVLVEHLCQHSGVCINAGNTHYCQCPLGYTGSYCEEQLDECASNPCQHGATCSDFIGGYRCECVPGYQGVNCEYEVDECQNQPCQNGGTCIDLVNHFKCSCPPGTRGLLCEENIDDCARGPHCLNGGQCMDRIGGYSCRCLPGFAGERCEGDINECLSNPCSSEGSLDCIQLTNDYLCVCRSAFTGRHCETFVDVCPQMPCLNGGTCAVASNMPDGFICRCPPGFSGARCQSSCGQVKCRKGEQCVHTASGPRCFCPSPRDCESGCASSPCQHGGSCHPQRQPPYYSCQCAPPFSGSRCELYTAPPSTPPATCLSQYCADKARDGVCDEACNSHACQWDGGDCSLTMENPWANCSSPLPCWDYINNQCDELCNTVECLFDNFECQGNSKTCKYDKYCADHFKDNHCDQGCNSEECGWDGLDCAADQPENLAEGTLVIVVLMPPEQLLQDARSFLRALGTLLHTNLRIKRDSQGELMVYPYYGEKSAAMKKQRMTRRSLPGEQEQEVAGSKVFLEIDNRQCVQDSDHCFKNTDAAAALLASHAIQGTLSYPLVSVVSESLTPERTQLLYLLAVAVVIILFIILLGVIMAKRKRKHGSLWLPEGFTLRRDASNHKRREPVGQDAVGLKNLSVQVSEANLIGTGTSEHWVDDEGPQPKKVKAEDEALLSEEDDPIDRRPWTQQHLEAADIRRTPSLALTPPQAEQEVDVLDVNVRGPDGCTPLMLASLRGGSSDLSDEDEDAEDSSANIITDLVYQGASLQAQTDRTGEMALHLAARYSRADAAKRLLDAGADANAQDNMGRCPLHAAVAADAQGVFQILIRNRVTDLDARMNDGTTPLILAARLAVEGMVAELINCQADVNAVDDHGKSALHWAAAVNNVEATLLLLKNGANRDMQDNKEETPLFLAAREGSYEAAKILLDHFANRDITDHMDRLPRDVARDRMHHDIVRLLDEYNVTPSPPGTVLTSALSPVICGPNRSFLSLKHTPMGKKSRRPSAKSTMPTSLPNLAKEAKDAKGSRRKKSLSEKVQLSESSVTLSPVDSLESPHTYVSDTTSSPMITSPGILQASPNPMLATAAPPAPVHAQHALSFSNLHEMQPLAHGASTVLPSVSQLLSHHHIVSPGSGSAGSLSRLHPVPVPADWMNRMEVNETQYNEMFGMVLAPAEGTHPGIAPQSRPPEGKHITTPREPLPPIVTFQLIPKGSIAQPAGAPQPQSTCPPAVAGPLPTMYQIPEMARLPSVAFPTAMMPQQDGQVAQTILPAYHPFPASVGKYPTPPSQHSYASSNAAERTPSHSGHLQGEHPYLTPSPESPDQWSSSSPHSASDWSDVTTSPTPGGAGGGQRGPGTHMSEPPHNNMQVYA
In assay [6] the target is Pro-neuregulin-1, membrane-bound isoform (Homo sapiens) (UniProt Q02297). Briefly: small molecules binding neuregulin-1 protein – biochemical, small-molecule microarray, fluorescence 635/667, psychiatric disease protein project, primary screen (AID 1075).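 Also: score combines 667 nm spot fluorescence with signal to noise.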 The note with it: NRG1 binding, 635 nm fluorescence, higher = more signal.
Pro-neuregulin-1, membrane-bound isoform (Homo sapiens), sequence (Q02297 whole entry, looked up, the tested form may be a part, canonical isoform): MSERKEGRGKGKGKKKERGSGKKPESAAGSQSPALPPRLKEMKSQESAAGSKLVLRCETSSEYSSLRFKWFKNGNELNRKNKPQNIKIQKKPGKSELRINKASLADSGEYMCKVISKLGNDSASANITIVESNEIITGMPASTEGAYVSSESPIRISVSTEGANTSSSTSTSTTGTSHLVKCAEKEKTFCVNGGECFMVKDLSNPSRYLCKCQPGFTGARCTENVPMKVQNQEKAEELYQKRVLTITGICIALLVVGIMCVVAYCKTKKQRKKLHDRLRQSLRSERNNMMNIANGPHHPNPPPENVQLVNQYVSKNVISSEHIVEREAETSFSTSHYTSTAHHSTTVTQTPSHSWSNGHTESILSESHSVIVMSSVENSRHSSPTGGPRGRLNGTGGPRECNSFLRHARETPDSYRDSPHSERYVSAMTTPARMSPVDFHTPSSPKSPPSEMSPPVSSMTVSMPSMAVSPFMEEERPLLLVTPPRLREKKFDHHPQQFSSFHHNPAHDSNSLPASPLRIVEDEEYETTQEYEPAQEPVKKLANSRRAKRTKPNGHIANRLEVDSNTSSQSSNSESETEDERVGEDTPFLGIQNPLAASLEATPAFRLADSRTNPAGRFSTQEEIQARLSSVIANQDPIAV
The subject of assay [7] is Neuregulin-1 EGF-like domain. Briefly: small molecules binding NRG1 EGF domain – biochemical, small-molecule microarray, 635 nm fluorescence, primary screen (AID 1081).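 Also: binding of the protein to compounds printed on small-molecule microarray slides.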 The note with it: higher = more signal.
Assay [8] can be described thus: FRG1 expression reporter modulators in myotubes – cell-based, C2C12 myotubes, firefly/Renilla luciferase, luminescence, FRG1 inhibition for FSHD, primary screen (AID 1084). The note with it: FRG1 promoter luciferase, higher = more signal, called active from +8 up or from −8 down.
Assay [9] can be described thus: small molecules captured by biotinylated probe aFST – biochemical, small-molecule microarray, fluorescence 635/667, stem cell growth factor project, primary screen (AID 1086).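 Also: score merges 667 nm fluorescence with signal-to-noise of each printed compound spot.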 The note with it: higher = more signal.
Assay [10] in a line: binders of probe aHhip on microarray, primary screen, stem cell growth factor project, biochemical, small-molecule microarray, fluorescence 635/667 (AID 1087).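 Also: score merges spot fluorescence at 667nm with spot signal to noise ratio.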 The note with it: higher = more signal.
The subject of assay [11] is PRMT1 (protein arginine N-methyltransferase 1). The assay is described as follows: small molecules binding arginine methyltransferase PRMT1 – biochemical, small-molecule microarray, 635 nm fluorescence, primary screen (AID 1088).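 Also: binding of Prmt1 protein to compounds spotted on small-molecule microarray slides.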 The note with it: higher = more signal.
Assay [12] is described as follows: growth effects on S. cerevisiae YJM789 – YJM789 clinical isolate, OD600, 24 h, basal, primary screen (AID 1089).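 Also: growth of clinical yeast isolate S. cerevisiae YJM 789 seeded 1000 cells per well; test concentration not given here.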 The note with it: higher = more signal, called active from +8 up or from −8 down.
A short description of assay [13]: S. pombe growth modifiers, basal conditions – strain 972, OD600, 24 h, no modulator, primary screen (AID 1090).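 Also: basal condition with compound alone and no growth modifier present; test concentration not given here.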 The note with it: S. pombe 972 growth, higher = more signal, called active from +8 up or from −8 down.
The nature of assay [14]: budding yeast growth modifiers under rapamycin – strain BY4716, OD600, 96 h, primary screen (AID 1091). Also: test concentration not given here. The note with it: S. cerevisiae BY4716 + rapamycin, higher = more signal, called active from +8 up or from −8 down.
Assay [15] deals with Torsin-1A-interacting protein 2 (Homo sapiens) (UniProt Q8NFQ8). The assay is described as follows: small molecules binding lysate-expressed LULL1 – cell lysate, human LULL1 lysate, 635/667 nm fluorescence, primary screen (AID 1092).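 Also: probe is lysate of COS7 cells overexpressing human LULL1; score merges per-feature 667 nm fluorescence with signal-to-noise.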 The note with it: small-molecule microarray, hLULL1 lysate binding, 635 nm fluorescence; higher = more signal.
Torsin-1A-interacting protein 2 (Homo sapiens), sequence (Q8NFQ8 whole entry, looked up): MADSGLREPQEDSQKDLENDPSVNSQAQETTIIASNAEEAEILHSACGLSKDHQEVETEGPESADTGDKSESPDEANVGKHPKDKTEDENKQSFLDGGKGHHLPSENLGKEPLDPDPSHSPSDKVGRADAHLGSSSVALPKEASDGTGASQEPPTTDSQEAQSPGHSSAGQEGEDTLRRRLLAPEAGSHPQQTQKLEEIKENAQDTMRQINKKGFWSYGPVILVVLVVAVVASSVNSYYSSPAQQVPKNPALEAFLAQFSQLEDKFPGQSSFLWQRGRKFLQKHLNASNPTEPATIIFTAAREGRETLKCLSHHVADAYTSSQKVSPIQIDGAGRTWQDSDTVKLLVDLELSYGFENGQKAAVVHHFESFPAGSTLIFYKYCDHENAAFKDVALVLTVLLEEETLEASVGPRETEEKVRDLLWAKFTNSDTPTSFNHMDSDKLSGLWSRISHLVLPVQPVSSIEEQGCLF
Assay [16] in a line: optical density change of DRC41 E. coli – strain DRC41, OD650, 24 h, E. coli filamentation project, primary screen (AID 1093).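 Also: MC1000 strain lacking acrAB efflux and sulA so SOS filamentation is blocked; test concentration not given here.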 The note with it: E. coli DRC41 growth, higher = more signal, called active from +8 up or from −8 down.
The nature of assay [17]: probe aLefty2 binding to arrayed compounds – biochemical, biotinylated probe, 635/667 nm fluorescence, primary screen (AID 1094).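 Also: score merges spot fluorescence near 667 nm with spot signal-to-noise ratio.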 The note with it: small-molecule microarray, higher = more signal.
Assay [18] relates to Noggin (protein binding on small-molecule microarray). The assay is described as follows: small molecules binding Noggin protein – biochemical, 635/667 nm fluorescence, primary screen (AID 1095).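 Also: score merges 667 nm feature fluorescence with signal to noise over triplicate slides.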 The note with it: 635 nm fluorescence, higher = more signal.
The target of assay [19] is Neurogenic locus notch homolog protein 3 (Homo sapiens) (UniProt Q9UM47). Briefly: small molecules binding NOTCH3 protein – biochemical, 635/667 nm fluorescence, primary screen (AID 1096). The note with it: small-molecule microarray, 635 nm fluorescence, higher = more signal.
Assay [20] can be described thus: probe aEGFR binding to arrayed compounds – biochemical, biotinylated probe, 635/667 nm fluorescence, primary screen (AID 1097).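 Also: probe is a biotinylated anti-EGFR antibody binding compounds printed on slides; score combines fluorescence near 667 nm and signal to noise of each spot.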 The note with it: small-molecule microarray, higher = more signal.

Where “and” joins values, the source holds several entries; their conditions need not be identical. Equal values may be shown once. Calls of active or inactive are those of the source.

For `C[C@@]1([C@@H](NC(=O)Cc2ccccc2)c2ccc(-c3ccccc3)cc2)C[C@H]1C1CCCCC1`, the composite z-score was 1.12 and 2.03 and -0.0771 in assay [1]; 0.528 and 0.149 and 0.36 in assay [2]; 0.611 and 0.674 and -0.218 in [3]; 0.602 and 0.59 and 0.392 in assay [4]; 0.866 and 0.815 and 0.536 in assay [5]; 1.41 and 0.96 and 0.841 in assay [6]. In addition, the composite z-score is 0.911 and 0.56 and 0.909 in assay [7]; 0.57 and 2.41 and 1.59 in assay [9]; 0.319 and 2.76 and -0.609 in assay [10]; 0.314 and 0.316 and 0.125 in [11]; -0.331 and 2.71 and 2.97 in assay [15]; 0.586 and 1.19 and -0.294 in assay [17]. Besides, the composite z-score in assay [18] was -0.0626 and -0.481 and -0.08; in assay [19], 0.444 and 0.213 and 0.544; in assay [20] it was 0.0843 and 0.812 and -0.116. The z-score in assay [8] is -1.2 (inactive) and -0.806 (inactive) and 1.29 (inactive); in assay [12], 0.375 (inactive) and 0.029 (inactive) and 0.56 (inactive); in assay [13], -6 (inactive) and -0.107 (inactive) and 1.45 (inactive); in assay [14] it was -0.167 (inactive) and 0.998 (inactive) and 2.36 (inactive); in assay [16], -1.16 (inactive) and -0.413 (inactive) and -1.74 (inactive).
With `C=CCN(CCCCC)C(=O)C(c1cccs1)N(C(=O)/C=C\C(=O)O)c1c(Cl)cccc1CO` (stereo not given), the composite z-score is 0.0175 and 0.264 in assay [1]; -0.764 and -0.654 in assay [2]; -0.21 and -0.122 in assay [3]; -1.57 and -1.12 in assay [4]; -2.35 and -1.74 in [5]; 1.12 and -0.954 in assay [6]. Further, the composite z-score in [7] was 0.683 and 0.526; in assay [9] it was -0.655 and -1.1; in assay [10] it was -0.128 and -0.323; in assay [11], -0.399 and -0.874; in assay [15], 2.54 and 0.687; in assay [17], 0.0503 and -0.151. The composite z-score is -2.9 and -1.86 in assay [18]; -0.864 and -1.23 in assay [19]; -0.348 and -0.216 in assay [20]. The z-score was -0.383 (inactive) and 0.395 (inactive) in [8]; 0.0767 (inactive) and -0.389 (inactive) in [12]; -0.186 (inactive) and -0.149 (inactive) in assay [13]; -0.288 (inactive) and -0.446 (inactive) in assay [14]; -0.422 (inactive) and -0.448 (inactive) in assay [16].
As to `C#CCN1C(/C=C/c2ccccc2)C(=O)OC[C@H]1c1ccccc1` (stereo not given in full), the composite z-score was -0.256 and -0.303 in assay [1]; 0.184 and 0.348 in assay [2]; -0.0569 and -0.1 in [3]; 0.301 and 0.398 in [4]; 0.346 and -0.0877 in assay [5]; -0.0907 and 0.365 in [6]. Also, the composite z-score in assay [7] is 0.165 and 0.833; in [9], -0.151 and 0.465; in [10], 0.0401 and -0.276; in assay [11], -0.0815 and 0.365; in assay [15], 0.447 and 2.09; in assay [17], -0.0766 and -0.215. Also, the composite z-score is 0.899 and 0.231 in [18]; 0.719 and 0.768 in assay [19]; -0.0304 and -0.0311 in assay [20]. In addition, the z-score is -1.03 (inactive) and -0.536 (inactive) in assay [8]; -3.12 (inactive) and -0.539 (inactive) in assay [12]; -7.61 (inactive) and -3.7 (inactive) in assay [13]; -3.5 (inactive) and -1.57 (inactive) in assay [14]; 1.07 (inactive) and 0.53 (inactive) in assay [16].
With `C=CCN(CCCC)C(=O)C1N(CCOCCO)C(=O)C2C(C(=O)O)C3C=CC21O3` (stereo not given), the composite z-score in [1] was 0.398 and 0.725; in assay [2], -1.98 and -0.776; in assay [3] it was -0.209 and -0.116; in assay [4], -1.13 and -0.467; in assay [5], -1.17 and -2.39; in [6] it was 1.64 and -0.729. For the same molecule, the composite z-score is 1.61 and 1.51 in [7]; -0.792 and -1.02 in assay [9]; -0.169 and -0.306 in [10]; -0.779 and -1.02 in assay [11]; 2.94 and -0.643 in assay [15]; -0.0065 and -0.291 in assay [17]. Also, the composite z-score is -2.5 and -2.13 in assay [18]; -0.298 and -1.36 in assay [19]; -0.326 and -0.314 in [20]. For the same molecule, the z-score in [8] is 0.75 (inactive) and 0.0827 (inactive); in [12] it was 0.784 (inactive) and 1.05 (inactive); in assay [13], 0.269 (inactive) and 0.777 (inactive); in [14], 1.11 (inactive) and 1.07 (inactive); in assay [16], 0.489 (inactive) and 0.0433 (inactive).
Turning to `C=CC[C@H](O)c1ccc(OCCO)cc1`, the composite z-score in assay [1] was 0.857 and 0.327; in assay [2] it was -0.688 and 0.148; in [3], -0.153; in assay [4], -1.16 and -0.746; in assay [5], -1 and -1.04; in [6] it was 0.524 and -0.434. The composite z-score in assay [7] was 0.176 and 0.997; in assay [9] it was -0.396 and -0.905; in assay [10] it was -0.261 and -0.296; in assay [11], -0.145 and -1.37; in assay [15], -0.435 and -2.14; in [17] it was -0.0653 and -0.181. For the same molecule, the composite z-score in assay [18] is -0.292 and 0.249; in assay [19], -0.847 and -0.324; in assay [20] it was -0.162 and -0.191. The z-score was 0.831 (inactive) and 2.16 (inactive) in assay [8]; -0.192 (inactive) and -0.831 (inactive) in assay [12]; -0.228 (inactive) and -0.917 (inactive) in [13]; -0.389 (inactive) and -1.19 (inactive) in [14]; -0.646 (inactive) and -0.812 (inactive) in [16].
As for `COc1ccc(-c2ccc3c(n2)CCCN3CC(O)CN2CCCc3nc(-c4ccc(Br)cc4)ccc32)cc1` (stereo not given), the composite z-score in [1] was 0.0623 and 0.0721; in assay [2] it was 0.744 and 0.464; in [3], 0.12; in assay [4], 0.505 and 0.348; in assay [5], 0.684 and 0.709; in assay [6], 1.05 and 0.841. Moreover, the composite z-score was 0.973 and 0.101 in assay [7]; 0.584 and 0.306 in assay [9]; 0.281 and 0.167 in assay [10]; 1.47 and -0.0348 in assay [11]; 1.24 and 0.778 in assay [15]; 0.351 and 0.141 in assay [17]. Moreover, the composite z-score in [18] is 0.348 and 0.245; in assay [19], 0.877 and 0.491; in assay [20], 0.181 and 0.106. Also, the z-score in assay [8] was 3.12 (inactive) and 3.15 (inactive); in assay [12] it was 0.0467 (inactive) and -0.621 (inactive); in [13], -0.665 (inactive) and 0.124 (inactive); in assay [14], -2.52 (inactive) and -1.64 (inactive); in assay [16] it was 0.0393 (inactive) and 0.816 (inactive).
